Test systems include T-47D breast; BT-549 breast; MDA-MB-435 melanoma; SW-620 colon; MCF7 breast; HCT-116 colon; HCC-2998 colon; KM12 colon.
Common to all, as to assay: NCI-60 one-dose screen, 48 h (100 = growth as untreated, 0 = no growth, -100 = all killed)
Settings in all cases: 10 µM unless noted

Compounds without any hit were thinned out: in the full panel of roughly 83,000, 20% have a hit.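 Growth was measured after 48 h exposure to one concentration of compound in 96-well plates. Values under 10 count as active.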 Values without a mark were called inactive. Activity calls are given as the source filed them.

Turning to `Cc1ccc(S(=O)(=O)N(CCc2ccc(Cl)cc2)S(=O)(=O)c2ccc(C)cc2)cc1`, the growth is 82% in the assay on T-47D breast; 98.8% in the assay on BT-549 breast; 95.4% in the assay on MDA-MB-435 melanoma; 101% with SW-620 colon; 87.9% with MCF7 breast; 93.3% in the assay with HCT-116 colon. In addition, the growth in the assay on HCC-2998 colon is 88.1%; in the assay with KM12 colon it was 91.7%.

For `COc1cc(C2CC(=O)c3c(C)nn(-c4nc5ccccc5[nH]4)c3C2)cc(OC)c1OC` (stereo not given), the growth with T-47D breast was 60%; in the assay on BT-549 breast, 77.7%; in the assay with MDA-MB-435 melanoma it was 99.8%; in the assay with SW-620 colon it was 99.6%; in the assay on MCF7 breast it was 76.4%; in the assay with HCT-116 colon it was 68.7%. For the same molecule, the results for the growth in the assay on HCC-2998 colon and with KM12 colon were 82.4% and 102%, respectively.

As for `CN1CCN(Cc2ccc(NC(=O)c3cncc(C#Cc4cncc5nccnc45)c3)cc2C(F)(F)F)CC1`, the growth in the assay on T-47D breast was 46.5%; in the assay with BT-549 breast, 82.8%; in the assay with MDA-MB-435 melanoma, 21.9%; with SW-620 colon, 26.4%; in the assay on MCF7 breast, 33.8%; in the assay with HCT-116 colon, 20.2%. Also, the growth was 33.6% in the assay on HCC-2998 colon and 13.9% with KM12 colon.

Regarding `CSc1nc(NCCCNc2ccnc3cc(Cl)ccc23)cc(-c2ccccc2)n1`, the growth in the assay on T-47D breast was 66.3%; with BT-549 breast, 86.9%; in the assay on MDA-MB-435 melanoma, 55.4%; with SW-620 colon it was 72%; in the assay on MCF7 breast, 6.05% (active); with HCT-116 colon, 43.1%. The growth in the assay with HCC-2998 colon is -59.6% (active); in the assay on KM12 colon, 68.3%.

Take `Cc1csc2ccc(Cl)cc12`: the growth in the assay with T-47D breast was 104%; with BT-549 breast, 104%; with MDA-MB-435 melanoma it was 103%; with SW-620 colon it was 102%; with MCF7 breast it was 98.3%; in the assay with HCT-116 colon it was 106%. The growth with HCC-2998 colon is 109%; with KM12 colon, 111%.

In the case of `CC(=O)Nc1ccc2c(c1)c(NC(C)=O)nn2C(=O)Nc1ccc(Cc2ccccc2)cc1`, the growth in the assay on T-47D breast is 82.5%; in the assay on BT-549 breast, 43%; with MDA-MB-435 melanoma it was 82.2%; in the assay on SW-620 colon it was 102%; in the assay on MCF7 breast it was 89.6%; in the assay with HCT-116 colon, 61%. Further, the growth is 78.8% in the assay on HCC-2998 colon and 85.9% in the assay with KM12 colon.

`O=C(/C=C/c1ccc(Cl)cc1)/C=C/c1cc2ccccc2[nH]c1=O`: the growth with T-47D breast was 48.7%; in the assay on BT-549 breast, 44.6%; in the assay with MDA-MB-435 melanoma, -1.71% (active); in the assay on SW-620 colon it was 8.48% (active); with MCF7 breast, 5.22% (active); in the assay on HCT-116 colon it was -55.7% (active). For the same molecule, the results for the growth with HCC-2998 colon and in the assay with KM12 colon were 73% and 28.3%, respectively.

`CN(C)c1ccc(C2Nc3ccccc3-n3cccc32)cc1` (stereo not given): the growth was 55.6% in the assay with T-47D breast; 99.8% in the assay with BT-549 breast; 96.5% in the assay with MDA-MB-435 melanoma; 97.6% with SW-620 colon; 38.4% in the assay on MCF7 breast; 97.4% in the assay on HCT-116 colon. Moreover, the growth is 85.2% with HCC-2998 colon and 97.7% in the assay on KM12 colon.

In the case of `NC1=CSC2=N/C(=C\c3ccc(Cl)cc3)C(=O)N12`, the growth in the assay on T-47D breast was 79%; in the assay with BT-549 breast it was 75.3%; in the assay with MDA-MB-435 melanoma, 68%; with SW-620 colon, 71.3%; in the assay with MCF7 breast, 67.2%; with HCT-116 colon it was 66.1%. Moreover, the growth in the assay on HCC-2998 colon is 90.2%; in the assay with KM12 colon it was 89.2%.

Turning to `CC(=O)C1=C(O)C=C2Oc3c(C(=O)/C=C/c4c(Cl)cccc4Cl)c(O)c(C)c(O)c3[C@]2(C)C1=O`, the growth is -20.2% (active) in the assay with T-47D breast; -28.9% (active) in the assay on BT-549 breast; -11.6% (active) in the assay on MDA-MB-435 melanoma; 5.36% (active) in the assay with SW-620 colon; -11.2% (active) in the assay with MCF7 breast; -26.8% (active) in the assay on HCT-116 colon. For the same molecule, the results for the growth with HCC-2998 colon and with KM12 colon were -59.6% (active) and -12.1% (active), respectively.

As to `CNC(=S)N/N=C/CSC/C=N/NC(=S)NC`, the growth with T-47D breast is 33.2%; in the assay on BT-549 breast, 96.8%; in the assay with MDA-MB-435 melanoma it was 81.7%; in the assay on SW-620 colon, 64.5%; with MCF7 breast, 3.33% (active); with HCT-116 colon, 63.3%. The values for the growth in the assay on HCC-2998 colon and with KM12 colon were 97.6% and 75.9%, respectively.

Turning to `C=C1CC[C@@H]2[C@](C)(COC(C)=O)[C@H](OC(C)=O)CC[C@@]2(C)[C@@H]1CC(Nc1ccc(S(=O)(=O)Nc2nc(C)cc(C)n2)cc1)C1=CCOC1=O` (stereo not given in full), the growth in the assay with T-47D breast was 68.8%; in the assay on BT-549 breast, 71.9%; in the assay with MDA-MB-435 melanoma, 67%; in the assay with SW-620 colon it was 40%; in the assay on MCF7 breast, 40.3%; with HCT-116 colon, 39.2%. Further, the values for the growth in the assay with HCC-2998 colon and in the assay on KM12 colon were 100% and 64.7%, respectively.

Regarding `CCN(CC)CC(O)c1cc(-c2ccc(Cl)cc2)nc2c(C)c(Cl)ccc12` (stereo not given), the growth with T-47D breast was -89.2% (active); with BT-549 breast it was -36.1% (active); with MDA-MB-435 melanoma, -90% (active); with SW-620 colon it was -85.8% (active); with MCF7 breast, -92% (active); with HCT-116 colon it was -100% (active). The growth in the assay on HCC-2998 colon was -97.4% (active); in the assay on KM12 colon, -100% (active).

With `CC[C@H](Nc1cc(C)nc(N)n1)c1nc2cccc(NCc3ccc(C(=O)NO)cc3)c2c(=O)n1-c1ccccc1`, the growth in the assay on T-47D breast was 18.7%; with BT-549 breast, 49.1%; with MDA-MB-435 melanoma it was -15% (active); with SW-620 colon it was -10.8% (active); in the assay on MCF7 breast, 24.7%; in the assay on HCT-116 colon, -18.7% (active). The growth in the assay on HCC-2998 colon is 19.9%; with KM12 colon, 13.1%.

In the case of `CC1=NNC(=O)C1C` (stereo not given), the growth was 104% with T-47D breast; 284% in the assay with BT-549 breast; 104% in the assay with MDA-MB-435 melanoma; 98% in the assay on SW-620 colon; 104% in the assay on MCF7 breast; 84.2% in the assay with HCT-116 colon. The growth in the assay on HCC-2998 colon was 103%; with KM12 colon, 102%.

(Values after PubChem BioAssay (NCI).)
